We go through 7 compounds from PubChem BioAssay (EPA / NIEHS).

Assay [1] concerns the target guinea pig Opioid, Kappa 1 Receptor (OpiateK), OPRK1 (gene 100135587) (UniProt P41144). The assay can be described thus: NVS_GPCR_gOpiateK: NovaScreen (NVS) G Protein-Coupled Receptor Assay for guinea pig Opioid, Kappa 1 Receptor (OpiateK) (AID 2283252).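 Also: active means reduced radioligand binding relative to DMSO.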 The method in brief:
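Radioligand binding to kappa opioid receptor in guinea pig cerebellar membranes, read by filtration and scintillation at 2 h. Compounds first tested in duplicate at 25 uM, then actives in concentration series; signal loss fitted against DMSO.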

Assay [2] concerns the target human Adenosine A1 Receptor (AdoRA1), ADORA1 (gene 134) (UniProt P30542). Briefly: NVS_GPCR_hAdoRA1: NovaScreen (NVS) G Protein-Coupled Receptor Assay for human Adenosine A1 Receptor (AdoRA1) (AID 2283254). In short, it runs like this: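 Each chemical is first tested twice at 25 uM, actives later in dilution series, against a radioligand bound to human cortex membranes; after 1 h, filter-retained counts are compared with DMSO controls, lower signal indicating displacement.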

In assay [3] the target is Muscarinic acetylcholine receptor M2 (Homo sapiens) (UniProt P08172). The assay can be described thus: NVS_GPCR_hM2: NovaScreen (NVS) G Protein-Coupled Receptor Assay for human Muscarinic, M2 Receptor (AID 2283273). The method in brief: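 CHO-expressed human M2 receptor preparation, competitive displacement of a radioligand read by filter-based scintillation counting after 1 h. Single 25 uM duplicate screen, then concentration-response follow-up of actives; DMSO baseline.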
Muscarinic acetylcholine receptor M2 (Homo sapiens), sequence (P08172 whole entry, looked up): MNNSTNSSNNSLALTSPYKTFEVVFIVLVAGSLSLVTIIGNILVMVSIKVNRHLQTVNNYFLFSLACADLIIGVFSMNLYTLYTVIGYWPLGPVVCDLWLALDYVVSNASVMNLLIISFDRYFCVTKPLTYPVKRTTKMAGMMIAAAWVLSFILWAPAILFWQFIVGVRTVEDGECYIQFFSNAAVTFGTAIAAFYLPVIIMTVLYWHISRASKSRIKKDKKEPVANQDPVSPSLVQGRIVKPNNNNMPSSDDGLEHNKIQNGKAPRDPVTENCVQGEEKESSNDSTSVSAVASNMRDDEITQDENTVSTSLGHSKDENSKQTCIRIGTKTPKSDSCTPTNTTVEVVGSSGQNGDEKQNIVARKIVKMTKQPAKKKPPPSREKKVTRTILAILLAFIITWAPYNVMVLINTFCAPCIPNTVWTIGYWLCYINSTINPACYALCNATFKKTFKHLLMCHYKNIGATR

Assay [4] concerns the target human Neurokinin, NK2 Receptor, TACR2 (gene 6865) (UniProt P21452). Briefly: NVS_GPCR_hNK2: NovaScreen (NVS) G Protein-Coupled Receptor Assay for human Neurokinin, NK2 Receptor (AID 2283278).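 Also: actives reduce bound radioligand signal relative to DMSO baseline.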 The method in brief:
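Test chemicals displace a radioligand from receptor prepared from CHO cells in a cell-free format, read after 4 hours by scintillation counting on filters. Screening starts at 25 uM in duplicate, and active chemicals then go to concentration series.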

For assay [5], the target named is human Opioid Receptor Mu (Opiate Mu), OPRM1 (gene 4988) (UniProt P35372). Briefly: NVS_GPCR_hOpiate_mu: NovaScreen (NVS) G Protein-Coupled Receptor Assay for human Opioid Receptor Mu (Opiate Mu) (AID 2283290).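 Also: hits lower bound tracer signal versus DMSO meaning displacement of the ligand.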 The method in brief:
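Here, radioligand binding to CHO-extracted receptor was measured after 2.5 h using filter-based scintillation detection. Initial single-concentration screening used 25 uM in duplicate with plate controls; confirmed actives went to concentration-response testing.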

Inconclusive results are not listed. Activity calls are given as the source filed them. The calls were made as follows: active = hit-call score of the fitted dose curve at least 0.9, where 1 is the maximum; inconclusive = response in the unintended direction; inactive = score below 0.9.

human Opioid Receptor Mu (Opiate Mu), OPRM1 (gene 4988), sequence (P35372 whole entry, looked up): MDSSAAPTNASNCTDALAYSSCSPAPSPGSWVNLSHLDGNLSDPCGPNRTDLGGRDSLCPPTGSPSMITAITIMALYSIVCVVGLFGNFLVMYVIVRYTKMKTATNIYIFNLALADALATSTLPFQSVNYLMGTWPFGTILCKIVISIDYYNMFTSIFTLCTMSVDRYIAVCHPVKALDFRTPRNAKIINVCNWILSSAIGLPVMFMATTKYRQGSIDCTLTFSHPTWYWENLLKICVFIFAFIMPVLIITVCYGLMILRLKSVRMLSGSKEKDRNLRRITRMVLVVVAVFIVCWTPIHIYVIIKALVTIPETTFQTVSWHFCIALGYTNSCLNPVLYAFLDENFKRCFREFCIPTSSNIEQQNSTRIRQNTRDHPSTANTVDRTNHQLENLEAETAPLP
human Neurokinin, NK2 Receptor, TACR2 (gene 6865), sequence (P21452 whole entry, looked up): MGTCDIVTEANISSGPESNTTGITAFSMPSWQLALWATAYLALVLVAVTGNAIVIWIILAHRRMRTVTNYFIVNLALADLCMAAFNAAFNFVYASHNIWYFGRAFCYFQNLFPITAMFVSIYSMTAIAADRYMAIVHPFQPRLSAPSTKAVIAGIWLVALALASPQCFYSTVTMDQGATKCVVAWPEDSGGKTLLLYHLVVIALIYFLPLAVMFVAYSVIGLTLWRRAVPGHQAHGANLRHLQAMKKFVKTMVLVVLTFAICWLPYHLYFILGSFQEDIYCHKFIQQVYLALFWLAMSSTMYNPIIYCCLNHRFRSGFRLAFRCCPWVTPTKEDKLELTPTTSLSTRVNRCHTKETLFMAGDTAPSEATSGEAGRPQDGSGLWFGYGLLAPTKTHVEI
human Adenosine A1 Receptor (AdoRA1), ADORA1 (gene 134), sequence (P30542 whole entry, looked up): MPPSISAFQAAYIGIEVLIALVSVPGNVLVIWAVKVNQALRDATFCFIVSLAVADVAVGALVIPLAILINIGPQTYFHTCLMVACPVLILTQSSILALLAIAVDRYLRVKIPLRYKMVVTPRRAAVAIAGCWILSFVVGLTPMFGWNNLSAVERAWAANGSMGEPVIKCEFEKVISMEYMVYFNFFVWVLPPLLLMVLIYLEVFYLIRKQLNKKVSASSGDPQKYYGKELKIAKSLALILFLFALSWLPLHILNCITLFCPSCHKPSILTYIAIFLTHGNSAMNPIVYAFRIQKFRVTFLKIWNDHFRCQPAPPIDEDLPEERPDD
guinea pig Opioid, Kappa 1 Receptor (OpiateK), OPRK1 (gene 100135587), sequence (P41144 whole entry, looked up): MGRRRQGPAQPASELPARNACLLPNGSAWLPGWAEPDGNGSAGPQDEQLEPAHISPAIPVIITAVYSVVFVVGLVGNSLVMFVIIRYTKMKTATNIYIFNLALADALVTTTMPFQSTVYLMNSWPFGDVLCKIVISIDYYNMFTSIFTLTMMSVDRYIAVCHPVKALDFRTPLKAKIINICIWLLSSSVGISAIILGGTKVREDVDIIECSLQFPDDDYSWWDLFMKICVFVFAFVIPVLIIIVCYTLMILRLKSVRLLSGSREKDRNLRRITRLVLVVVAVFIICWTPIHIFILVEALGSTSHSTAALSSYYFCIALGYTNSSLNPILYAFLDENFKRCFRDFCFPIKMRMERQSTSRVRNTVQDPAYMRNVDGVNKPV

With `C#CC1(O)CC[C@H]2[C@@H]3CCC4=CCCC[C@@H]4[C@H]3CC[C@@]21C` (some centres undefined), in assay [1], the compound was called inactive.

`Cn1c(=O)[nH]c2ncn(C)c2c1=O`: in assay [2], the half-maximal activity concentration (AC50) (commonly the midpoint of the concentration-response curve, whichever way the signal moves) is 25 µM (active).

As to `O=C(Nc1ccccc1SSc1ccccc1NC(=O)c1ccccc1)c1ccccc1`, in assay [2], the AC50 is 25 µM (active).

With `CCCCCCCCCCCCCCCC[N+](C)(C)CC`, the values for the half-maximal activity concentration (AC50) in assay [3], in assay [4] and in assay [5] were 0.395 µM (active), 1.78 µM (active) and 2.05 µM (active), respectively.

With `CC(C)c1ccc(C=O)cc1`, the outcome in assay [3] was inactive.

Take `O=C(Cl)c1cc(C(=O)Cl)cc(C(=O)Cl)c1`: the AC50 in assay [4] is 15 µM (active).

As to `CCCCC/C=C\C/C=C\CCCCCCCC(=O)OC`, the AC50 in assay [5] was 16.9 µM (active).
